Reference: PubChem BioAssay (NCI)
About 83,000 compounds went through this panel and 20% of them were active in at least one assay; those are over-represented in the sample as a whole.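 Cells were grown in 96-well plates and exposed to the test compound at a single concentration for 48 hours; results are reported as percent growth, with values below 10 considered active.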 Active and inactive are the calls of the source.

System: EKVX NSCLC
Test: NCI-60 one-dose screen, 48 h (100 = growth as untreated, 0 = no growth, -100 = all killed)
Details: 10 µM unless noted

Structure (SMILES) | growth
C=C(C)[C@@H]1C[C@H](O)Cc2cc(F)ccc2N1 | 87.3% (inactive)
CNC(=S)NNC(=O)C1CC1 | 105% (inactive)
CCOC(=O)C1CCNC(=O)C1=O (stereo not given) | 122% (inactive)
COc1ccc(CNCCCN2C(=O)c3ccc4c5c(ccc(c35)C2=O)C(=O)N(CCCNCCCCNCCCN)C4=O)c(OC)c1OC | 48.7% (inactive)
Cc1ccc(S(=O)(=O)C2=C3C(=C(c4ccccc4)c4ccccc43)CN(S(=O)(=O)c3ccc(C)cc3)C2)cc1 | 77.9% (inactive)
COc1cc2c(c(OC)c1OC)-c1ccc(N)c(=O)cc1[C@@H](NC(C)=O)CC2 | 51.4% (inactive)

System: SN12C renal
Test: as above
Details: 10 µM unless noted

Structure (SMILES) | growth
CC(C)(C)OC(=O)NC(CSCc1ccccc1)C(=O)ON1C(=O)CCC1=O (stereo not given) | 107% (inactive)
Nc1cccc(Cl)c1N | 112% (inactive)
C/C(=C\c1ccc(OCC(=O)O)c(Cl)c1Cl)[N+](=O)[O-] | 106% (inactive)
CCOC(=O)C1=C(C)NC(C)=C(C(=O)OCC)C1(C)C | 97% (inactive)
N#C/C(=C1C=C/C(=N/O)C(Cl)=C/1)c1ccc(Cl)cc1 | 66.6% (inactive)
CCC(C)/C(=C\C#N)NCCCN/C(=C/C#N)C(C)CC (stereo not given) | 99.7% (inactive)
Cn1ncc2c(Sc3ccc(Cl)cc3)ncnc21 | 90.1% (inactive)
O=C(CSC1CCc2ccccc21)N/N=C/c1ccccc1O (stereo not given) | 59.9% (inactive)
CC1(c2ccc(Cl)cc2)OC(=O)CC(=O)O1 | 102% (inactive)
O=C1C(Cl)=C(Nc2ccccn2)C(=O)c2ccccc21 | 5.54% (active)
CCCCCCCCCCCCCCCCNC(=O)OC(C)C | 64.3% (inactive)
Cc1ccc2nc(Cl)cc(=O)n2c1 | 101% (inactive)
CC1CCC(C)N(C)C1 (stereo not given) | 92.8% (inactive)
CCc1cnc(=S)n(-c2ccccc2)c1 | 103% (inactive)
CC(=O)Nc1nc(N)nc(NC(C)=O)c1N=O | 106% (inactive)
COc1cc(C2CC(c3ccc4c(c3)OCO4)=NN2C(C)=O)cc(OC)c1OC (stereo not given) | 46.3% (inactive)
O=C(c1ccccc1)C1OC1c1ccc([N+](=O)[O-])cc1 (stereo not given) | 76.7% (inactive)
COc1ccc2c(c1)C(c1cc(OC)c3c(c1)OCO3)C1=C(COC1=O)N2 (stereo not given) | 28% (inactive)
CC(=O)Nc1scc[n+]1Cc1ccccc1 | 111% (inactive)
C=C1CCC2C3(C)COC(c4ccccc4)OC3CCC2(C)C1/C=C/C1=CCOC1=O (stereo not given) | 24% (inactive)

Structure (SMILES) | growth
CCN(CC)CCOc1ccc(Cl)c(C)c1 | 108% (inactive)
O=C(Oc1ccccc1[N+](=O)[O-])C1CCCN1C(=O)OCc1ccccc1 (stereo not given) | 98.7% (inactive)
CC(=O)Nc1ccc(S(=O)(=O)n2ccc(-c3ccc4c(c3)CCC(C)(C)O4)n2)cc1 | 89% (inactive)
CC(C)(C)OC(=O)NCCc1ccc(N=C=S)cc1 | 90.6% (inactive)
COc1cc(C2CC(c3ccc4c(c3)OCO4)=NN2C=O)cc(OC)c1OC (stereo not given) | 46.3% (inactive)
O=C1CCCCC1(c1ccccc1)c1ccccc1 | 104% (inactive)
Nc1nc(=O)c2ccccc2s1 | 98.9% (inactive)
CN1C=CN(Cc2ccc(-c3ccccn3)nc2)[CH-]1.CN1C=CN(Cc2ccc(-c3ccccn3)nc2)[CH-]1.[Au+3] | 41.3% (inactive)
COC(OC)c1ccccc1 | 102% (inactive)
C=C[C@@H]1C[C@H](O)Cc2cc(F)ccc2N1 | 101% (inactive)
CN(C)c1ncnc2c1ccn2C1OC(CO)C(O)C1O (stereo not given) | 17.8% (inactive)
NC1=NN(O)C2=CC([N+](=O)[O-])C=CC2=N1 (stereo not given) | 112% (inactive)
O=C([O][Sn]([O]C(=O)c1ccccn1)([c]1ccccc1)[c]1ccccc1)c1ccccn1 | 91.3% (inactive)
C=C(C)[C@@H]1C[C@H](O)Cc2cc(F)ccc2N1 | 93.8% (inactive)
CNC(=S)NNC(=O)C1CC1 | 109% (inactive)
CCOC(=O)C1CCNC(=O)C1=O (stereo not given) | 97.3% (inactive)
COc1ccc(CNCCCN2C(=O)c3ccc4c5c(ccc(c35)C2=O)C(=O)N(CCCNCCCCNCCCN)C4=O)c(OC)c1OC | -54.6% (active)
Cc1ccc(S(=O)(=O)C2=C3C(=C(c4ccccc4)c4ccccc43)CN(S(=O)(=O)c3ccc(C)cc3)C2)cc1 | 55.3% (inactive)
COc1cc2c(c(OC)c1OC)-c1ccc(N)c(=O)cc1[C@@H](NC(C)=O)CC2 | 27.6% (inactive)
